Data as given in publication PMC4336329 (PLoS ONE, 2015).
Out of some 310,000 compounds screened, about 14,000 (4.5%) showed an effect of 50% or more. Effects have a minus sign here. The sample as a whole holds a higher share of strong results than the screen did.

Biological target: human ether-à-go-go-related gene (hERG) potassium channel (human, UniProt Q12809)
Assay: primary screen, population patch clamp on CHO cells stably expressing hERG; higher = less effect of the substance
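Note: peak tail current of the secondary pulse compared with the same well before compound.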

Sequence of human ether-à-go-go-related gene (hERG) potassium channel (Q12809 whole entry, looked up): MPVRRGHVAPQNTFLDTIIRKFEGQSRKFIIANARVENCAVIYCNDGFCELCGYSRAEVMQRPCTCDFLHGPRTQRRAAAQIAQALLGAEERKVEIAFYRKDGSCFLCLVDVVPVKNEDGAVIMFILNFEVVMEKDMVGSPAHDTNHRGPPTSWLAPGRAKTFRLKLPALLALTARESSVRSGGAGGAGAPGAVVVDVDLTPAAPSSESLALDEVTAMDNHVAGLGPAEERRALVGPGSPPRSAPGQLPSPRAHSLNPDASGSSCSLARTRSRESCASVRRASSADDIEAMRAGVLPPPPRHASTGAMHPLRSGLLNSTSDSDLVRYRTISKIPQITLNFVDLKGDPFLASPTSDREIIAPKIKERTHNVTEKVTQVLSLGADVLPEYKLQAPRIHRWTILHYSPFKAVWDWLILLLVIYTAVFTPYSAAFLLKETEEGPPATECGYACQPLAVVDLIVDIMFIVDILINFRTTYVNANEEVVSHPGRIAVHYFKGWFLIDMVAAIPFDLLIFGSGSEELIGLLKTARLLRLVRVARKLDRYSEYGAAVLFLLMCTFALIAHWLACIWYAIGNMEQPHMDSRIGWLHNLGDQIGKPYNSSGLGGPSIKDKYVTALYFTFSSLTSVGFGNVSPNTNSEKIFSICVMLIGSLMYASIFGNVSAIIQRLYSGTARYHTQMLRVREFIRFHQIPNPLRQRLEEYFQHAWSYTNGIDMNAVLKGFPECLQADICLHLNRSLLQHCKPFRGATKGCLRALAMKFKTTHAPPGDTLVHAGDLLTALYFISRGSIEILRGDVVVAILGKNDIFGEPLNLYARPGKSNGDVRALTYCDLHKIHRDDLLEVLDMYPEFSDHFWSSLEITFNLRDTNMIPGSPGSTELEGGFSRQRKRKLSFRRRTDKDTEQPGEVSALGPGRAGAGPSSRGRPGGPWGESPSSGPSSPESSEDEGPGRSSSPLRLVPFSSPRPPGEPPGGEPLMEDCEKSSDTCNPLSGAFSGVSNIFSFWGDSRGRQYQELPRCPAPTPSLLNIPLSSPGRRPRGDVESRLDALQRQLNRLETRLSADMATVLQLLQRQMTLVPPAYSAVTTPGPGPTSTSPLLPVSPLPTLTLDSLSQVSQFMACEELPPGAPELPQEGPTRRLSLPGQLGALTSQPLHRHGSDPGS

Going from CC(C)CNC(=S)N1CCC(NC(=O)C23CC4CC(CC(C4)C2)C3)CC1 to CCOC(=O)C1CCN(C(=O)C(=O)Nc2ccc3nc4n(c(=O)c3c2)CCCCC4)CC1, the “hERG current change (%, negative = inhibition) at 10uM” value rises from -7.73% to 1.99%.

First: CC(=O)N1CCC(=NNC(=O)c2cc3ccccc3cc2O)CC1
Second: COc1ccc(-n2c(SC(C)C(=O)N3CCOCC3)nc3ccccc3c2=O)cc1 (stereo not shown)
The “hERG current change (%, negative = inhibition) at 10uM” value of the first is higher: 16.8% for the first, 6.84% for the second.

Compared with O=C(Cc1ccc(-c2ccccc2)cc1)Nc1ccccc1, COc1ccc(C(=O)Nc2ccc(NC(C)=O)cc2)cc1S(=O)(=O)N(C)Cc1ccccc1 is lower in “hERG current change (%, negative = inhibition) at 10uM” value: 19.1% for the first, 10.3% for the second.

Going from COc1cc(S(=O)(=O)NCc2ccc3c(c2)OCO3)ccc1Cl to COc1ccc(C(=O)NCc2ccc3c(c2)OCO3)cc1S(=O)(=O)N(C)Cc1ccccc1, the “hERG current change (%, negative = inhibition) at 10uM” value rises from -26.1% to -12.3%.

First: CC1Cc2ccccc2N1C(=S)NC(=O)c1ccco1 (stereo not shown)
Second: CCN(Cc1ccccc1)S(=O)(=O)c1cc(C(=O)O)ccc1OC
The “hERG current change (%, negative = inhibition) at 10uM” value of the first is higher: 16.2% for the first, 14.1% for the second.

Going from O=C(COc1ccccc1)Nc1nccs1 to COc1ccc(OCC(=O)NNC(=O)c2nn(C)c(=O)c3ccccc23)cc1, the “hERG current change (%, negative = inhibition) at 10uM” value falls from -13.5% to -21.1%.

First: CCn1nc(C(=O)NNC(=O)COc2ccc(OC)cc2)c2ccccc2c1=O
Second: CCc1ccc(OCC(=O)NNC(=O)c2nn(CC)c(=O)c3ccccc23)cc1
The “hERG current change (%, negative = inhibition) at 10uM” value of the first is higher: -23.4% for the first, -57.9% for the second.

First: CCn1nc(C(=O)NNC(=O)COc2ccccc2C)c2ccccc2c1=O
Second: CCn1nc(C(=O)NNC(=O)CCOc2cc(C)ccc2C)c2ccccc2c1=O
The “hERG current change (%, negative = inhibition) at 10uM” value of the first is higher: -16% for the first, -77.6% for the second.

Compared with CCCn1nc(C(=O)NNC(=O)CCOc2ccccc2OCC)c2ccccc2c1=O, CCOCCCn1c(SCc2nc3ccccc3s2)nc2ccccc2c1=O is higher in “hERG current change (%, negative = inhibition) at 10uM” value: -21.8% for the first, -2.07% for the second.

Compared with COc1ccc(C(CC(=O)NCc2ccco2)c2ccc(F)cc2)cc1 (stereo not shown), COc1ccc(C(=O)NC(C)c2ccncc2)cc1S(=O)(=O)N(C)Cc1ccccc1 (stereo not shown) is lower in “hERG current change (%, negative = inhibition) at 10uM” value: -22.4% for the first, -61% for the second.

Compared with O=C(NCc1nnc(SCC(=O)N2CCN(c3ccccc3)CC2)o1)c1ccc(F)cc1, CCn1c(SCC(=O)N2CCN(c3ccc(F)cc3)CC2)nc2ccccc2c1=O is lower in “hERG current change (%, negative = inhibition) at 10uM” value: -5.96% for the first, -45.2% for the second.

Going from O=S(=O)(NCc1cccnc1)c1cccc2cccnc12 to Cc1ccc(C(C(=O)NC2CCCC2)N(C(=O)CNC(=O)c2cccs2)c2cccnc2)o1 (stereo not shown), the “hERG current change (%, negative = inhibition) at 10uM” value falls from 6.44% to -11.1%.

Going from COc1ccc(CCNS(=O)(=O)c2ccc3c(c2)CCN3C(=O)C2CC2)cc1OC to CCN(Cc1ccccc1)S(=O)(=O)c1cc(C(=O)NCC2CCCCC2)ccc1OC, the “hERG current change (%, negative = inhibition) at 10uM” value falls from 0.919% to -9.52%.

First: CCn1c(SCC(=O)N2CCN(c3ccc(Cl)cc3)CC2)nc2ccccc2c1=O
Second: CCCn1c(SCC(=O)N2CCN(c3ccccc3)CC2)nc2ccccc2c1=O
The “hERG current change (%, negative = inhibition) at 10uM” value of the first is higher: 8.79% for the first, -56.7% for the second.

Compared with Cc1ccc(C)n1CCN1CCN(C(=O)CSc2nc3ccccc3nc2N2CCOCC2)CC1, O=C(CSc1nc2ccccc2nc1N1CCOCC1)N1CCN(c2ccccc2)CC1 is higher in “hERG current change (%, negative = inhibition) at 10uM” value: -54.5% for the first, -39.2% for the second.

Compared with CCCn1c(SC(C)C(=O)N2CCOCC2)nc2ccc(Br)cc2c1=O (stereo not shown), CCn1c(SC(C)C(=O)N2CCOCC2)nc2sc(C)c(C)c2c1=O (stereo not shown) is higher in “hERG current change (%, negative = inhibition) at 10uM” value: -56.1% for the first, 3.37% for the second.

First: O=c1c2ccccc2nc(SCc2nc3ccccc3s2)n1CCCO
Second: CCCCn1c(SCc2nc3ccccc3s2)nc2ccccc2c1=O
The “hERG current change (%, negative = inhibition) at 10uM” value of the first is higher: -4.88% for the first, -54.7% for the second.

Compared with O=C(CSc1nc2ccccc2nc1SCC(=O)N1CCOCC1)N1CCOCC1, CCCCn1c(SCC(=O)N2CCOCC2)nc2ccccc2c1=O is lower in “hERG current change (%, negative = inhibition) at 10uM” value: -5.85% for the first, -68.4% for the second.

Going from O=C1CCC(C(=O)Nc2ccc(Cl)cc2)N1 (stereo not shown) to CC1CCN(C(=O)c2ccc3c(c2)NC(=O)CN3)CC1, the “hERG current change (%, negative = inhibition) at 10uM” value falls from 28% to 8.49%.

Compared with Nc1ccc(C2(c3ccc(N)cc3)OC(=O)c3ccccc32)cc1, O=C(CCc1c[nH]c2ccccc12)OCc1ccc(Br)cc1 is higher in “hERG current change (%, negative = inhibition) at 10uM” value: -6.43% for the first, 10.2% for the second.

First: CCC1(C)Cc2c(sc3nc(NN)n(C)c(=O)c23)CO1 (stereo not shown)
Second: CCCCn1c(SCC(=O)NC2CC2)nc2ccccc2c1=O
The “hERG current change (%, negative = inhibition) at 10uM” value of the first is higher: 13.4% for the first, -4.62% for the second.

First: Cc1[nH]c2ccccc2c1C(=O)CSc1nc2ccccc2c(=O)n1CCCN1CCOCC1
Second: O=C(CSc1nc2ccccc2c(=O)n1CCCN1CCOCC1)c1c[nH]c2ccccc12
The “hERG current change (%, negative = inhibition) at 10uM” value of the first is higher: -5.57% for the first, -54% for the second.

Going from Cn1c(N)c(C(=O)CSc2nc3ccccc3c(=O)n2CCCN2CCOCC2)c(=O)n(C)c1=O to O=C1CN(C(=O)CSc2nc3ccccc3c(=O)n2CCCN2CCOCC2)c2ccccc2N1, the “hERG current change (%, negative = inhibition) at 10uM” value falls from 2.7% to -19.7%.

Compared with CCOCCCn1c(SCC(=O)N2CCOCC2)nc2ccccc2c1=O, COCCCn1c(SCC(=O)N2CCOCC2)nc2ccccc2c1=O is higher in “hERG current change (%, negative = inhibition) at 10uM” value: -36% for the first, -5.65% for the second.

Compared with O=C(CSc1nc2ccccc2c(=O)n1CCCN1CCOCC1)N1CCN(c2ccccc2)CC1, Cc1onc(-c2c(Cl)cccc2Cl)c1C(=O)NCCCN1CCOCC1 is higher in “hERG current change (%, negative = inhibition) at 10uM” value: -70.6% for the first, 3.09% for the second.

Going from Cc1ccc(-n2nc(C)c3c2OC(N)=C(C#N)C3c2ccncc2)cc1 (stereo not shown) to COc1ccc(C(=O)OCC(=O)NC2CC2)cc1S(=O)(=O)N(C)Cc1ccccc1, the “hERG current change (%, negative = inhibition) at 10uM” value falls from 7.07% to -53.8%.

Going from COc1ccc(C(=O)OCC(=O)N(C)C2CCS(=O)(=O)C2)cc1S(=O)(=O)N(C)Cc1ccccc1 (stereo not shown) to CCN(C(=O)COC(=O)c1ccc(OC)c(S(=O)(=O)N(C)Cc2ccccc2)c1)C1CCS(=O)(=O)C1 (stereo not shown), the “hERG current change (%, negative = inhibition) at 10uM” value falls from -15.7% to -30.9%.

For CCN(Cc1ccccc1)S(=O)(=O)c1cc(C(=O)NCCCN(C)C)ccc1OC, the “hERG current change (%, negative = inhibition) at 10uM” value was -50.3%.
